Experimental data taken from PubChem BioAssay (EPA / NIEHS).
Inconclusive results are not listed. Calls of active or inactive are those of the source. The calls were made as follows, unless noted: active = hit-call score of the fitted dose curve at least 0.9, where 1 is the maximum; inconclusive = response in the unintended direction; inactive = score below 0.9.

How the values were obtained:
[1] = biological target: Peroxisome proliferator-activated receptor gamma (Homo sapiens) (UniProt P37231); experiment: ATG_PPARg_TRANS: Attagene TRANS-FACTORIAL HepG2 Assay for human Peroxisome Proliferator-activated Receptor-gamma (PPARg) (AID 2283007)
Peroxisome proliferator-activated receptor gamma (Homo sapiens), sequence (P37231 whole entry, looked up, the tested form may be a part): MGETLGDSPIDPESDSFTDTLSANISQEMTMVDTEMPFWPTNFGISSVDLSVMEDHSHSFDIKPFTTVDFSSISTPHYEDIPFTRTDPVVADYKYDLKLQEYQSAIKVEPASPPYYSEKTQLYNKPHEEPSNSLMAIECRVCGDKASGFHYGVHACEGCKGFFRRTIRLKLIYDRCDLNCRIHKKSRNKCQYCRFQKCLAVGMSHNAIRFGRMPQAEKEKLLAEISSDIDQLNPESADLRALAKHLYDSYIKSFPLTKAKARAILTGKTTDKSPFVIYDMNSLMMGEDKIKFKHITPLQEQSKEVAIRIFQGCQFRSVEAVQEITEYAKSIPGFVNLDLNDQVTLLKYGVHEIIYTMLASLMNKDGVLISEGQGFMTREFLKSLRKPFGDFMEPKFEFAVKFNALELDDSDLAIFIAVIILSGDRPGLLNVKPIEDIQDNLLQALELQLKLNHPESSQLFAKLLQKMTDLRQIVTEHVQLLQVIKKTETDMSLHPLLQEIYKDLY
Procedure, shortened: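 Read-out: reporter mRNA induction, detected by fluorescence after RT-PCR and capillary electrophoresis. Transiently transfected human HepG2 liver cells carrying a chimeric NR-Gal4 construct were dosed for 24 h; activity was fitted upward relative to DMSO.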

[2] = biological target: human RAR-related Orphan Receptor beta (RORb), RORB (gene 6096) (UniProt Q92753); experiment: ATG_RORb_TRANS: Attagene TRANS-FACTORIAL HepG2 Assay for human RAR-related Orphan Receptor beta (RORb) (AID 2283010)
human RAR-related Orphan Receptor beta (RORb), RORB (gene 6096), sequence (Q92753 whole entry, looked up, the tested form may be a part): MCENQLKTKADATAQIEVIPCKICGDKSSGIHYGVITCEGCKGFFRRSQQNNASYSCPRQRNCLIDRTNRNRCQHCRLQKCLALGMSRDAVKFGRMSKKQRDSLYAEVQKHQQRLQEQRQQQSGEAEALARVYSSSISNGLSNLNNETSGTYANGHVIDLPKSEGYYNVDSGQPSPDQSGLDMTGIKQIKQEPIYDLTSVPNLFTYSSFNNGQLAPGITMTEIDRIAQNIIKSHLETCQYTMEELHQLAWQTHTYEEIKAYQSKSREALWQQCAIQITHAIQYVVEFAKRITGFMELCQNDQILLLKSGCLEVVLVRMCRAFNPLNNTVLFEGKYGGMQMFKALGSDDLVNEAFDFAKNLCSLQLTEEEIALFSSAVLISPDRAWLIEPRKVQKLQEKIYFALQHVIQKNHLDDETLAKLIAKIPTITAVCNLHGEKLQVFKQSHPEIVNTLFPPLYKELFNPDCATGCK
Procedure, shortened: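 Readout is reporter-gene mRNA induction, detected as fluorescence after RT-PCR and capillary electrophoresis, fitted for gain of signal against DMSO controls. Transiently transfected HepG2 liver cells carrying GAL4-UAS reporter constructs were treated for 24 hours.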

[3] = biological target: human RAR-related Orphan Receptor gamma (RORg), RORC (gene 6097) (UniProt P51449); experiment: ATG_RORg_TRANS: Attagene TRANS-FACTORIAL HepG2 Assay for human RAR-related Orphan Receptor gamma (RORg) (AID 2283011);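 as to AC50: potency for induction of reporter transcripts above DMSO so activators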
human RAR-related Orphan Receptor gamma (RORg), RORC (gene 6097), sequence (P51449 whole entry, looked up, the tested form may be a part): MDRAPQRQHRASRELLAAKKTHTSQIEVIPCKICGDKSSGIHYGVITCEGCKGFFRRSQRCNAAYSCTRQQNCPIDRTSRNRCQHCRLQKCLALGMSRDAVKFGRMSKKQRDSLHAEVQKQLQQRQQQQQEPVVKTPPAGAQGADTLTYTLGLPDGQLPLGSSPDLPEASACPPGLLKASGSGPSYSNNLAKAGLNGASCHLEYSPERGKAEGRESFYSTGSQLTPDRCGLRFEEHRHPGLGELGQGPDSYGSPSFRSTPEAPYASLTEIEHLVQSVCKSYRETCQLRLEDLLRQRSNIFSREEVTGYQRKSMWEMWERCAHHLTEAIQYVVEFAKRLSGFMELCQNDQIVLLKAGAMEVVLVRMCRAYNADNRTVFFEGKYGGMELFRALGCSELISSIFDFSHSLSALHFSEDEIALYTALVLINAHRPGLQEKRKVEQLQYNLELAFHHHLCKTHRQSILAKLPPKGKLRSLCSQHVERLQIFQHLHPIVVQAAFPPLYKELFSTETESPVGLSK
Procedure, shortened: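 Readout: reporter transcript induction (RT-PCR, fluorescent primer extension, capillary electrophoresis) after 24 h compound exposure of transiently transfected HepG2 cells carrying a RORg-Gal4 chimera and GAL4-UAS reporters; DMSO served as baseline, with increasing signal fitted.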

[4] = biological target: Retinoic acid receptor RXR-alpha (Homo sapiens) (UniProt P19793); experiment: ATG_RXRa_TRANS: Attagene TRANS-FACTORIAL HepG2 Assay for human Retinoid X Receptor alpha (RXRa) (AID 2283012)
Retinoic acid receptor RXR-alpha (Homo sapiens), sequence (P19793 whole entry, looked up, the tested form may be a part): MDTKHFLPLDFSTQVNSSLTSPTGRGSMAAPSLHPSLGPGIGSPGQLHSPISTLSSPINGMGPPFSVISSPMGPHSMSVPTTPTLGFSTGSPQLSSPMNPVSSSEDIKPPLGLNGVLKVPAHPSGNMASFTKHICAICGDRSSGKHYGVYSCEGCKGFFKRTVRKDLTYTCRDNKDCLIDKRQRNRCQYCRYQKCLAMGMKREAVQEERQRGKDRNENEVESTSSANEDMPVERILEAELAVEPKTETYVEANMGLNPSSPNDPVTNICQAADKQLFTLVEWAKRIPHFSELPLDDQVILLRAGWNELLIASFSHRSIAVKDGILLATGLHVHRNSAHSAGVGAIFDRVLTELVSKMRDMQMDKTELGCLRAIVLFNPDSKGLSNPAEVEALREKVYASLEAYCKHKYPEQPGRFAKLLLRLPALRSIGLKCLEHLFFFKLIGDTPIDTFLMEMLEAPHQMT
Procedure, shortened: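 Transient transfection of human HepG2 with multiple GAL4-UAS reporter constructs; 24 h compound exposure; total RNA isolated, reverse-transcribed, PCR-amplified, 6-FAM labelled, HpaI-cut, resolved by capillary electrophoresis. Positive-direction fit versus DMSO.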

[5] = biological target: Nuclear receptor subfamily 1 group I member 2 (Homo sapiens) (UniProt O75469); experiment: ATG_PXR_TRANS: Attagene TRANS-FACTORIAL HepG2 Assay for human Pregnane X Receptor (PXR) (AID 2283008)
Nuclear receptor subfamily 1 group I member 2 (Homo sapiens), sequence (O75469 whole entry, looked up, the tested form may be a part): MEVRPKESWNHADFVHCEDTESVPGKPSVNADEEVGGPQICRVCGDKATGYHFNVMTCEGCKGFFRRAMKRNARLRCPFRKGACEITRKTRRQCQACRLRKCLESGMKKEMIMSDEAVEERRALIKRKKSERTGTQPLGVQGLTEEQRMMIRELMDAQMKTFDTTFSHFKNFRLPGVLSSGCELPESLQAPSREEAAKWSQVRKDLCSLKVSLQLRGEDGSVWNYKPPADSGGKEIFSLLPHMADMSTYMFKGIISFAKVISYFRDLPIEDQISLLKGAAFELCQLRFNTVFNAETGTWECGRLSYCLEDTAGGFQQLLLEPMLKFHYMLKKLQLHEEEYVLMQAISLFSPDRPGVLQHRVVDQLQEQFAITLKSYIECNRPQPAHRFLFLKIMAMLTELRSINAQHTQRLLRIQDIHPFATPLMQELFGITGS
Procedure, shortened: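 Read-out is fluorescence of labelled reporter cDNA fragments separated by capillary electrophoresis after RT-PCR and HpaI digestion. Source: HepG2 cells carrying PXR-GAL4/UAS reporter constructs, treated 24 h; activity fitted upward relative to DMSO.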

[6] = biological target: human Retinoid X Receptor beta (RXRb), RXRB (gene 6257) (UniProt P28702); experiment: ATG_RXRb_TRANS: Attagene TRANS-FACTORIAL HepG2 Assay for human Retinoid X Receptor beta (RXRb) (AID 2283013)
human Retinoid X Receptor beta (RXRb), RXRB (gene 6257), sequence (P28702 whole entry, looked up, the tested form may be a part): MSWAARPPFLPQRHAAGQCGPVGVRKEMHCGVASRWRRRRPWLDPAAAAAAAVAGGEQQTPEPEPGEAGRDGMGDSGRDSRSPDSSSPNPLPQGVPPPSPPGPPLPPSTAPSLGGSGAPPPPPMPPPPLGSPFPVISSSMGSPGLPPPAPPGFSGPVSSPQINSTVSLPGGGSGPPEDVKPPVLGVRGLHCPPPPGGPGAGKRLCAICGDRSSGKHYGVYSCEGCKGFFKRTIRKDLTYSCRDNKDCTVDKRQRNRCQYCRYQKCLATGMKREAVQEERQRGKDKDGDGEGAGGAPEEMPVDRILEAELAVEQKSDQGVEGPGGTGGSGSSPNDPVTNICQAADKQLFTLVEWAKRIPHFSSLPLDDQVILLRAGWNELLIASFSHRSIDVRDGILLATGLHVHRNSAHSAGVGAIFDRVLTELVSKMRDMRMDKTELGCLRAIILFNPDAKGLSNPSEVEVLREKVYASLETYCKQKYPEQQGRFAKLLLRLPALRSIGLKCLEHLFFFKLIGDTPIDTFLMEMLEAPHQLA
Procedure, shortened: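 Transfect HepG2 with GAL4-UAS multi-reporter constructs (chimeric NR-Gal4, TRANS format); dose compound 24 h; isolate RNA, RT-PCR, FAM primer extension, HpaI digest; quantify by capillary electrophoresis; positive direction vs DMSO.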

[7] = biological target: human Thyroid Receptor alpha (THRa1), THRA (gene 7067) (UniProt P10827); experiment: ATG_THRa1_TRANS: Attagene TRANS-FACTORIAL HepG2 Assay for human Thyroid Receptor alpha (THRa1) (AID 2283014)
human Thyroid Receptor alpha (THRa1), THRA (gene 7067), sequence (P10827 whole entry, looked up, the tested form may be a part): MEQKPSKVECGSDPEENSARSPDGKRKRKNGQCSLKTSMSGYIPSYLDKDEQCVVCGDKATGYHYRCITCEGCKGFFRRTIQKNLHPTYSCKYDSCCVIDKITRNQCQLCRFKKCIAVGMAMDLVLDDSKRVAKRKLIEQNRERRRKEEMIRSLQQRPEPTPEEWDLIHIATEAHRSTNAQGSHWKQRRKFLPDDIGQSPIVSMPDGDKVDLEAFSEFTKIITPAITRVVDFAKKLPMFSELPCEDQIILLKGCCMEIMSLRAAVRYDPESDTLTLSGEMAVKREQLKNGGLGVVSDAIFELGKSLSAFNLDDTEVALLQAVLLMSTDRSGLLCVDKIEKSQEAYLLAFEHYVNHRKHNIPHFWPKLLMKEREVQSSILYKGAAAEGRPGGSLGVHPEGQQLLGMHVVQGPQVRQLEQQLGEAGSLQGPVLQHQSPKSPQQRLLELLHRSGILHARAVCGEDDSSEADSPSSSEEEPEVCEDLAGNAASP
Procedure, shortened: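 HepG2 cells transiently transfected with multiplexed GAL4-UAS reporter units for exogenous chimeric THRa1-Gal4; reporter mRNA measured 24 h after dosing by RT-PCR, 6-FAM labelling, HpaI digestion and capillary electrophoresis. Gain-of-signal fitted versus DMSO baseline.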

[8] = read-out: Intercellular Adhesion Molecule 1 (ICAM1), ICAM1 (gene 3383); experiment: BSK_3C_ICAM1: BioMAP Diversity Plus: 3C Assay for Intercellular Adhesion Molecule 1 (ICAM1) Biomarker Activity (AID 2283003; active = hit-call score of the fitted dose curve at least 0.9, where 1 is the maximum; inactive = score below 0.9); settings: primary human endothelial cells (HUVEC); actives raise or lower the signal
Procedure, shortened: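 ICAM-1 levels measured by ELISA after HUVEC cultures in the 3C system had been dosed for 24 h. Gain or loss of signal relative to DMSO was fitted in both directions.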

[9] = BSK_3C_Proliferation: Cell Proliferation Assessment in the BioMAP Diversity Plus: 3C Assay (AID 2283006; active = hit-call score of the fitted dose curve at least 0.9, where 1 is the maximum; inactive = score below 0.9); settings: primary human endothelial cells (HUVEC)
Procedure, shortened: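 Read-out is total protein by SRB absorbance at 560 nm, taken as a proxy for relative cell number. Primary human umbilical vein endothelium cultured below confluence was dosed for 48 h, TCA-fixed and SRB-stained; curves were fitted bidirectionally versus DMSO.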

[10] = read-out: E-selectin (Homo sapiens) (UniProt P16581); experiment: BSK_3C_Eselectin: BioMAP Diversity Plus: 3C Assay for Eselectin Biomarker Activity (AID 2283015; active = hit-call score of the fitted dose curve at least 0.9, where 1 is the maximum; inactive = score below 0.9;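 also: cell surface E-selectin protein quantified by ELISA 24 h after dosing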); settings: primary human endothelial cells (HUVEC); actives raise or lower the signal
Procedure, shortened: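 Primary human umbilical vein endothelial cells (3C system) were dosed with chemical and cell-surface E-selectin measured by ELISA 24 h later. Bidirectional curve fitting used DMSO as negative control and baseline.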

[11] = read-out: Interleukin-1 alpha (IL1a), IL1A (gene 3552); experiment: BSK_BE3C_IL1a: BioMAP Diversity Plus: BE3C Assay for Interleukin-1 alpha (IL1a) Biomarker Activity (AID 2283016; active = hit-call score of the fitted dose curve at least 0.9, where 1 is the maximum; inactive = score below 0.9); settings: primary human bronchial epithelial cells; actives raise or lower the signal
Procedure, shortened: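 BE3C primary human bronchial epithelium; cpd 24 h; IL-1a by ELISA; bidirectional fit vs DMSO; parallel SRB (0.1% SRB, 10% TCA fix, 560 nm) for cytotoxicity.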

[12] = read-out: Monocyte Chemoattractant Protein-1 (MCP1), CCL2 (gene 6347); experiment: BSK_3C_MCP1: BioMAP Diversity Plus: 3C Assay for Monocyte Chemoattractant Protein-1 (MCP1) Biomarker Activity (AID 2283017; active = hit-call score of the fitted dose curve at least 0.9, where 1 is the maximum; inactive = score below 0.9); settings: primary human endothelial cells (HUVEC); actives raise or lower the signal
Procedure, shortened: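 Primary human umbilical vein endothelial cells (3C system) were exposed to test chemical for 24 h, after which MCP-1 was quantified by ELISA. Activity was fitted bidirectionally against DMSO as negative control and baseline.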

[13] = read-out: Monocyte Chemoattractant Protein-1 (MCP1), CCL2 (gene 6347); experiment: BSK_4H_MCP1: BioMAP Diversity Plus: 4H Assay for Monocyte Chemoattractant Protein-1 (MCP1) Biomarker Activity (AID 2283018; active = hit-call score of the fitted dose curve at least 0.9, where 1 is the maximum; inactive = score below 0.9); settings: primary human endothelial cells (HUVEC); actives raise or lower the signal
Procedure, shortened: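 ELISA read-out of MCP-1 from human vascular endothelial primary cells taken at 24 hours after compound exposure. Activity was fitted in both directions relative to DMSO, which served as negative control.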

[14] = read-out: Human Leukocyte Antigen - DR isotype (HLADR), HLA-DRA (gene 3122); experiment: BSK_3C_HLADR: BioMAP Diversity Plus: 3C Assay for Human Leukocyte Antigen - DR isotype (HLADR) Biomarker Activity (AID 2283019; active = hit-call score of the fitted dose curve at least 0.9, where 1 is the maximum; inactive = score below 0.9;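 also: ELISA of cell-surface HLA-DR on HUVEC 24 h after dosing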); settings: primary human endothelial cells (HUVEC); actives raise or lower the signal
Procedure, shortened: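 Primary human umbilical vein endothelial cells (3C system) were dosed with compound and cell-surface HLA-DR was quantified by ELISA at 24 h. Activity was fitted bidirectionally against DMSO as negative control and baseline.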

[15] = read-out: Interleukin-8 (IL8), CXCL8 (gene 3576); experiment: BSK_3C_IL8: BioMAP Diversity Plus: 3C Assay for Interleukin-8 (IL8) Biomarker Activity (AID 2283020; active = hit-call score of the fitted dose curve at least 0.9, where 1 is the maximum; inactive = score below 0.9); settings: primary human endothelial cells (HUVEC); actives raise or lower the signal
Procedure, shortened: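 ELISA read-out of IL-8 from human umbilical vein endothelium, measured 24 h after chemical dosing. Activity is expressed relative to DMSO negative control, with both increases and decreases fitted.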

[16] = biological target: Retinoic acid receptor alpha (Homo sapiens) (UniProt P10276); experiment: ATG_RARa_TRANS: Attagene TRANS-FACTORIAL HepG2 Assay for human Retinoic Acid Receptor alpha (RARa) (AID 2283005)
Retinoic acid receptor alpha (Homo sapiens), sequence (P10276 whole entry, looked up, the tested form may be a part): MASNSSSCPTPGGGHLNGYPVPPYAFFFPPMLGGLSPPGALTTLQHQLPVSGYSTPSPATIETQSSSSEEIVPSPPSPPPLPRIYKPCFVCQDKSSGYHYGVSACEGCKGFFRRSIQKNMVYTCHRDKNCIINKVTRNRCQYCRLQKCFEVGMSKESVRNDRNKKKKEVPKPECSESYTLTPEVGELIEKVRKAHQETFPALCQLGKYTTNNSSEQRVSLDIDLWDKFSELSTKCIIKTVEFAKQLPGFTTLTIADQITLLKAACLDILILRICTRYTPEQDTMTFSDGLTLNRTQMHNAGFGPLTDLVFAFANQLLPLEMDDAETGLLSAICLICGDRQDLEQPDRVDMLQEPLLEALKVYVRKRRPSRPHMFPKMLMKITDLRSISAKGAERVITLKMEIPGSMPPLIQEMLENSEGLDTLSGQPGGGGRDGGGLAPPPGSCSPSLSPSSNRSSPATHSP
Procedure, shortened: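 HepG2 transiently transfected with multiplex GAL4-UAS reporter units including a human RARa–GAL4 chimera; 24 h compound exposure. Reporter mRNA quantified by RT-PCR, 6-FAM labeling and capillary electrophoresis; gain of signal versus DMSO.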

[17] = biological target: human Retinoic Acid Receptor beta (RARb), RARB (gene 5915) (UniProt P10826); experiment: ATG_RARb_TRANS: Attagene TRANS-FACTORIAL HepG2 Assay for human Retinoic Acid Receptor beta (AID 2283004)
Procedure, shortened: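 HepG2 cells transiently transfected with multiplexed GAL4-UAS reporter units expressing chimeric NR–Gal4 fusions; 24 h compound exposure. Reporter mRNA quantified by RT-PCR, 6-FAM labelling, HpaI digestion and capillary electrophoresis; gain-of-signal fitted against DMSO baseline.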

[18] = biological target: human Retinoic Acid Receptor gamma (RARg), RARG (gene 5916) (UniProt P13631); experiment: ATG_RARg_TRANS: Attagene TRANS-FACTORIAL HepG2 Assay for human Retinoic Acid Receptor gamma (RARg) (AID 2283009)
human Retinoic Acid Receptor gamma (RARg), RARG (gene 5916), sequence (P13631 whole entry, looked up): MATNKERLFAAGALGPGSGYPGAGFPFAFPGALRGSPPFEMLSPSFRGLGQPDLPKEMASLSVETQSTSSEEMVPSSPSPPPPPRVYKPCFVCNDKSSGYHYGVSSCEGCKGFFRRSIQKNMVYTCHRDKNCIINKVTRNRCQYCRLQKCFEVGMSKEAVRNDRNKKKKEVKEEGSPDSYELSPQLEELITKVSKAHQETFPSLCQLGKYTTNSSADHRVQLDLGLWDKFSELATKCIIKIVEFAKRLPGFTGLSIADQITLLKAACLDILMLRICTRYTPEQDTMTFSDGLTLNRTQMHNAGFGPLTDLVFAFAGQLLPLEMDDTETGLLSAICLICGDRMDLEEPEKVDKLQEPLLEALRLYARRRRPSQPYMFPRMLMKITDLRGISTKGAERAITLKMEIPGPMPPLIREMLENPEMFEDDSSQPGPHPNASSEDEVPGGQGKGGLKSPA
Procedure, shortened: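 Transient transfection of HepG2 with multi-reporter constructs, then 24 h chemical treatment. Total RNA isolated, reverse-transcribed, PCR-amplified, fluorescently labelled and resolved by capillary electrophoresis; activity scored as mRNA induction versus DMSO.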

E-selectin (Homo sapiens), sequence (P16581 whole entry, looked up): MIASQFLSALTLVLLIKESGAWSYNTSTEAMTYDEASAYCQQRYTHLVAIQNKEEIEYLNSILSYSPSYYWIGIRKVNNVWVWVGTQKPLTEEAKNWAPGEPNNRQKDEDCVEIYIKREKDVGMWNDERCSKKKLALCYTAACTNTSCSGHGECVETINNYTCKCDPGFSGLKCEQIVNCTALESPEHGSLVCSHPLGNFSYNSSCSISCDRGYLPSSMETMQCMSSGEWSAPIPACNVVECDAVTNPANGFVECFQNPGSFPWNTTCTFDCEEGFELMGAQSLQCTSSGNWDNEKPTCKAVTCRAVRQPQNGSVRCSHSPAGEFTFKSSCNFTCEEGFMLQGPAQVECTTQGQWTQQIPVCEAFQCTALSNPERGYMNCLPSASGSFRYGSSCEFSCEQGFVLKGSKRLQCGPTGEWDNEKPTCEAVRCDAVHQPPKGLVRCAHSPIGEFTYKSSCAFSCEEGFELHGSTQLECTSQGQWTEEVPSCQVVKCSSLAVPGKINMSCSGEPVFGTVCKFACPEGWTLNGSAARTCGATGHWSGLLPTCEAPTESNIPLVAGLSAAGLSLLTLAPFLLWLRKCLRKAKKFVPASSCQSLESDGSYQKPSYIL

## N#Cc1nc(Cl)c(Cl)c(Cl)c1Cl
[1]
  AC50: 0.206 µM (active)
[2]
  outcome: inactive
[3]
  AC50: 2.56 µM (active)
[4]
  outcome: inactive

## C=CC(C)(C)O
[1]
  outcome: inactive
[5]
  outcome: inactive
[4]
  outcome: inactive
[6]
  outcome: inactive

## COc1ccc(NC(=O)CC(C)=O)cc1
[1]
  outcome: inactive
[5]
  outcome: inactive
[3]
  outcome: inactive
[4]
  outcome: inactive

## CC(=O)OCCOC(C)=O
[3]
  outcome: inactive
[4]
  outcome: inactive
[7]
  outcome: inactive

## CCCCCCCCCOC(C)=O
[5]
  outcome: inactive
[4]
  outcome: inactive
[6]
  outcome: inactive
[7]
  outcome: inactive

## CC(C)(CO)[N+](=O)[O-]
[1]
  outcome: inactive
[5]
  outcome: inactive
[2]
  outcome: inactive
[7]
  outcome: inactive

## O=C(O)c1ccc([N+](=O)[O-])cc1
[8]
  outcome: inactive
[9]
  outcome: inactive
[6]
  outcome: inactive
[7]
  outcome: inactive
[10]
  outcome: inactive
[11]
  outcome: inactive
[12]
  outcome: inactive
[13]
  outcome: inactive
[14]
  outcome: inactive
[15]
  outcome: inactive

## CCCCCCCCCCCCCCCCCC(=O)OCC(CC)CCCC (stereo not given)
[8]
  outcome: inactive
[9]
  outcome: inactive
[6]
  outcome: inactive
[10]
  outcome: inactive
[11]
  outcome: inactive
[12]
  outcome: inactive
[13]
  outcome: inactive
[14]
  outcome: inactive
[15]
  outcome: inactive

## CC(=O)[O][Al][O]C(C)=O
[2]
  outcome: inactive
[6]
  AC50: 44.5 µM (active)
[7]
  outcome: inactive

## CC(C)C1CCC(O)CC1 (stereo not given)
[5]
  outcome: inactive
[4]
  outcome: inactive
[7]
  outcome: inactive

## CC1(C)OC[C@@H]2O[C@@]3(C(=O)O)OC(C)(C)O[C@H]3[C@@H]2O1
[16]
  outcome: inactive
[3]
  outcome: inactive

## O=[N+]([O-])c1ccc(C=Cc2ccc([N+](=O)[O-])cc2S(=O)(=O)O)c(S(=O)(=O)O)c1
[2]
  outcome: inactive
[7]
  outcome: inactive

## O=C(O)c1ccc(C(=O)O)cc1
[5]
  outcome: inactive
[3]
  outcome: inactive
[7]
  outcome: inactive

## O=c1[nH]c(=O)n([C@H]2CCCO2)cc1F
[7]
  outcome: inactive

## Nc1cc(N)cc(C(=O)O)c1
[3]
  outcome: inactive
[4]
  outcome: inactive
[7]
  outcome: inactive

## NCCOCCO
[5]
  outcome: inactive
[3]
  outcome: inactive
[4]
  outcome: inactive
[7]
  outcome: inactive

## COC(C)CCO (stereo not given)
[17]
  outcome: inactive
[16]
  outcome: inactive
[1]
  outcome: inactive
[5]
  outcome: inactive
[18]
  outcome: inactive
[3]
  outcome: inactive
[4]
  AC50: 53.7 µM (active)
[6]
  AC50: 4.07 µM (active)
[7]
  outcome: inactive

## CCCCCNCCCCC
[1]
  outcome: inactive
[5]
  outcome: inactive
[18]
  outcome: inactive
